Data from PubChem BioAssay AID2284141 (EPA ToxCast).
Inconclusive results are not listed. Activity calls are given as the source filed them. Rule for the calls: active = hit-call score of the fitted dose curve at least 0.9, where 1 is the maximum; inconclusive = response in the unintended direction; inactive = score below 0.9.

molecular target: hamster Adenylyl Cyclase, Adcy5 (gene 64532) (UniProt Q04400); experiment: ERF_FR_ENZ_rACFSK_Antagonist: Eurofins (ERF) Enzymatic LeadHunter Assay for hamster Adenylyl Cyclase Antagonism
Description: ERF_FR_ENZ_rACFSK_Antagonist is a biochemical, single-readout assay that uses extracted gene-proteins in a cell-free assay. Measurements were taken 0.16 hour after chemical dosing in a 96-well plate. See Adenylyl Cyclase Hamster Enzymatic Antagonist Assay, Cerep.ERF_FR_ENZ_rACFSK_Antagonist is an assay component calculated from the ERF_FR_ENZ_rACFSK assay. It is designed to measure enzyme activity using a type of enzyme reporter as detected by fluorescence intensity with HTRF technology.Data from the assay component ERF_FR_ENZ_rACFSK_Antagonist was analyzed at the assay endpoint, ERF_FR_ENZ_rACFSK_Antagonist, in the positive analysis fitting direction relative to DMSO as the negative control and baseline of activity. Using a type of enzyme reporter, loss-of-signal activity can be used to understand changes in binding as they relate to gene ADCY5. To generalize the intended target to other relatable targets, this assay endpoint is annotated to the gpcr intended target family, where the subfamily is adenylyl cyclase.
Hamster cells are incubated for 10 minutes at room temprature. Test Sample Requirements: Minimum for 1) Screen: 60 ul of 10 mM stock -OR- 1 mg (pre-weighed) for 10 uM final testing. 2) Dose Response: 90 ul of 10 mM stock -OR- 1 mg (pre-weighed) for a top concentration at 10 uM.

hamster Adenylyl Cyclase, Adcy5 (gene 64532), sequence (Q04400 whole entry, looked up): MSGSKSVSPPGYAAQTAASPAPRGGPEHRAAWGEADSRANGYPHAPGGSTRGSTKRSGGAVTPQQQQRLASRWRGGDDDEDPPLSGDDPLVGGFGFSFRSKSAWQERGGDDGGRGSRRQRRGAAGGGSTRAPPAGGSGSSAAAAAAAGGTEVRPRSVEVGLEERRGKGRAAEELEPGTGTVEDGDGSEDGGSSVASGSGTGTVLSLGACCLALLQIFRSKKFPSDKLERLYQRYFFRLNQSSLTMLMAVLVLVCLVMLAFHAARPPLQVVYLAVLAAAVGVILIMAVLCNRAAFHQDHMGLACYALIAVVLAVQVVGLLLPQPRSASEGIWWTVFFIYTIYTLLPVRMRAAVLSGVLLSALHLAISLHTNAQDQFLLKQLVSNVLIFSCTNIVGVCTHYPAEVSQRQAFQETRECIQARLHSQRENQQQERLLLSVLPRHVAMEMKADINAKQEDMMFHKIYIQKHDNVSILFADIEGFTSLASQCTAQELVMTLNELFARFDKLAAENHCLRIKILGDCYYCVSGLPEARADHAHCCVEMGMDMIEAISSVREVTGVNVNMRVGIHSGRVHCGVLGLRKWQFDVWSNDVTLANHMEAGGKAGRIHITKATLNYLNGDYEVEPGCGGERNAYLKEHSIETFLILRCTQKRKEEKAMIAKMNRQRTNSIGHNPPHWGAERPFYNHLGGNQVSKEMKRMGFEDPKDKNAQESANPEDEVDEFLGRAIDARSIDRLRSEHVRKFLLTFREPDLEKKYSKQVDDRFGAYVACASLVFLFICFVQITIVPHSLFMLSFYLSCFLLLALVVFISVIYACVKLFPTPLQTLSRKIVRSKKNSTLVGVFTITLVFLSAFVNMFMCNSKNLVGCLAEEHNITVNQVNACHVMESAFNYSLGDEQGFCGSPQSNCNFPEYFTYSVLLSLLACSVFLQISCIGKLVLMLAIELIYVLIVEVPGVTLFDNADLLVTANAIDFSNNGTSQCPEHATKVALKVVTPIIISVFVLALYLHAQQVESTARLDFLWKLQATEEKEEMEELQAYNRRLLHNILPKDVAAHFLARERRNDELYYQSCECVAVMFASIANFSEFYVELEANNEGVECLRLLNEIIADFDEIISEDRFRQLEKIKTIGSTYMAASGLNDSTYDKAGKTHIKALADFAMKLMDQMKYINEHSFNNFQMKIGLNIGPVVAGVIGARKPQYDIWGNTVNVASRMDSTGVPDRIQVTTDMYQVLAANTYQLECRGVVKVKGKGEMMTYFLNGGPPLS

Row | Structure (SMILES) | AC50 | outcome
1 | COc1cccc2c1C(=O)c1c(O)c3c(c(O)c1C2=O)C[C@@](O)(C(=O)CO)C[C@@H]3O[C@H]1C[C@H](N)[C@H](O)[C@H](C)O1 | 2600 nM (active) | –
2 | COc1cc(CCC(=O)CC(=O)CCc2ccc(O)c(OC)c2)ccc1O | – | inactive
3 | O=C(/C=C/c1ccc(O)cc1)CC(=O)/C=C/c1ccc(O)cc1 | – | inactive
